Screening results deposited in PubChem BioAssay by National Center for Advancing Translational Sciences (NCATS).
15-hLO inh: qHTS Assay for Inhibitors of 15-hLO (15-human lipoxygenase); 74,000 compounds, 1.4% hits; Polyunsaturated fatty acid lipoxygenase ALOX15 (Homo sapiens), P16050; purified 15hLO-1, xylenol orange hydroperoxide absorbance; Potency, µM (highest dose often 57.1 µM), without a hit: top-dose activity change, negative = inhibition, hits mostly inhibitors; further: potency means the concentration at half of the fitted maximal effect; on the % scale 0 is the no-effect control and ±100 the full control effect; nearly all actives have a fitted effect of over 55% in size
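Readout: Fe(III)-xylenol orange absorbance, 573-to-405 nm ratio as reaction progress. Enzyme 40 nM purified human 15hLO-1, substrate 50 uM arachidonic acid, 6 min RT after 15 min compound preincubation; Hepes pH 7.5 buffer with Triton X-100.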
Tau fil binding: qHTS Assay for Tau Filament Binding. recombinant tau filaments, thioflavin S fluorescence, 15 h; filaments grown with octadecylsulfate alongside compound. Potency, µM (series often up to 57.1 µM), for the others: at the top dose activity change, negative = inhibition. 71,000 compounds, 2% hits. AID 596, 2007;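 further: potency means the concentration at half of the fitted maximal effect; on the % scale 0 is the no-effect control and ±100 the full control effect; actives lower thioflavin S fluorescence by blocking filaments or displacing dye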
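Assay mix: 1 uM His-tagged tau, 30 uM sodium octadecylsulfate, thioflavine S dye in HEPES/NaCl/DTT buffer. Compound is added prior to the inducer. Fluorescence after 15 h at 37 C.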
Pol III holo inh: qHTS Assay for Inhibitors of DNA Polymerase III Holoenzyme System; 71,000 compounds, 0.25% hits; Potency, µM (highest dose often 57.1 µM), for inactives: at the highest dose activity change, negative = inhibition; reconstituted DNA polymerase III holoenzyme replication, biochemical; further: potency means the concentration at half of the fitted maximal effect; on the % scale 0 is the no-effect control and ±100 the full control effect
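Reconstituted *E. coli* holoenzyme (0.35 nM Pol III, 1 nM beta, 154 nM SSB, 2 nM primase) was preincubated with compound for 15 min at RT. Synthesis on 1.4 nM ssM13Gori ran 35 min, then was stopped with PicoGreen/EDTA and read as dsDNA fluorescence.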
BRCT PPI red: qHTS Assay for Inhibitors of BRCT-Phosphoprotein Interaction (Red Fluorophore); BRCT-phosphopeptide binding, red fluorescence polarization; Potency, µM (doses to about 76.9 µM), for the others: at the top dose activity change, negative = inhibition, hits mostly inhibitors; 75,000 compounds, 0.03% hits; further: on the % scale 0 is the no-effect control and ±100 the full control effect
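Fluorescence polarization: 100 nM His-tagged BRCA1 BRCT with 100 nM TAMRA-labelled phospho-BACH1 decapeptide, phosphate buffer pH 7.3 with 150 mM NaCl, DTT, 0.01% Tween 20; 12 min RT. Binding inhibition seen as FP decrease.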
BRCT inh green: qHTS Assay for Inhibitors of BRCT-Phosphoprotein Interaction (Green Fluorophore); Breast cancer type 1 susceptibility protein (Homo sapiens), P38398; BRCA1 BRCT-phosphopeptide binding, green fluorescence polarization; Potency, µM (doses to about 76.9 µM), for the others: at the highest dose activity change, negative = inhibition, most hits filed as inhibitors; 75,000 compounds, 0.05% hits; AID 875, 2007;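 further: potency means the concentration at half of the fitted maximal effect; plate controls were peptide without protein for full effect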
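Compounds were incubated for 12 min at room temperature with a complex of 100 nM fluorescein-tagged pBACH1 decapeptide and 250 nM His-tagged BRCT protein. Buffer was phosphate pH 7.3 with EDTA, DTT and Tween 20. Disruption of binding lowers the polarization signal.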
TsaE inh: qHTS Assay for Inhibitors of YjeE. tRNA threonylcarbamoyladenosine biosynthesis protein TsaE (Escherichia coli (strain …. purified YjeE enzyme, qHTS inhibition assay. Potency, µM. 71,000 compounds, 0.05% hits. AID 605, 2007
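Purified YjeE (10 uM) with BODIPY Texas Red-labeled ADP probe (2 uM); compounds pin-transferred, 15 min at room temperature. Binding inhibition read as decreased fluorescence polarization; ADP titration as control.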
An asterisk follows results filed as active; i = inactive; ? = inconclusive; . = no result shown; [ ] = dose if it differs, or a comment. Only some compounds are listed: those with a hit (about 3.3% of all), similar ones and a draw of the others. The call rests on the fitted dose curve; in most records, active means well fitted curve in the direction sought with a large enough effect; inconclusive means small, poorly fitted or top-dose-only effect, or another doubt; inactive means no such curve, though single readings can be large; an effect the other way counts as inactive or inconclusive.

SMILES	15-hLO inh	Tau fil binding	Pol III holo inh	BRCT PPI red	BRCT inh green	TsaE inh
CCCN(CCC)c1nc2ccccc2nc1C(C#N)C(=O)OCCOC (stereo unspecified)	-3%	1.3µM*	8%	-1%	1%	i
CNCC(O)c1cccc(O)c1 (stereo unspecified)	6%	.	.	0%	-4%[3.08 µM]	.
C=C1C[C@@]23C[C@]1(O)CC[C@@H]2[C@]12C=C[C@@H](O)[C@@](C)(C(=O)O1)[C@@H]2[C@@H]3C(=O)O	.	?	-6%	.	.	i
COC(=O)CC1C(C)(C)C2(O)OC34CC2C(=O)[C@@]1(C)C3CC[C@]1(C)C4=CC(=O)OC1c1ccoc1 (stereo partly specified)	-9%	.	.	-2%	-2%[3.08 µM]	.
C[C@@H](C(=O)Nc1ccc2ccccc2c1)[C@H]1C[C@]1(C)[C@H](NC(=O)Oc1ccc(F)cc1)c1ccccc1	.	24%	-3%	1%	0%	i
CC(=O)C1=C(C)NC(SCC(=O)c2ccc(F)cc2)=C(C#N)C1c1ccco1 (stereo unspecified)	20µM*	77%	5%	-2%	4%	i
Cc1nc(NCc2ccccc2)c2nc(-c3ccccc3)n(CC(C)(C)CN(C)C)c2n1	4µM*	23%	-12%	1%	2%	i
Cc1ccc(C2CC(=O)NC(SCc3ccccc3)=C2C#N)o1 (stereo unspecified)	-18%	.	.	-1%	0%	.
OCC1OC([S-])[C@H](O)C(O)C1O.[Au+] (stereo partly specified)	?	.	.	32µM*	-2%[3.08 µM]	.
COc1cc(NCC[C@@H]2CCCCN2)c2ncccc2c1	14%[11.4 µM]	-19%[11.4 µM]	-15%[11.4 µM]	-2%[15.4 µM]	0%[15.4 µM]	i
COc1ccc2c(c1)Sc1ccccc1N2CCN(C)C	-14%	16µM*	-7%	0%	-2%	i
CCc1cc2c(nc1CC)CCN(CC/C(C)=N/O[C@@H]1O[C@H](COC(C)=O)[C@H](OC(C)=O)[C@H](OC(C)=O)[C@H]1OC(C)=O)C2	2%[11.4 µM]	.	.	0%[15.4 µM]	-1%[15.4 µM]	.
COCCn1c(=O)c(-c2cccc(C#N)c2)nc2cnc(N3CCOCC3)nc21	-29%	152%	-6%	0%	3%	i
COc1cccc(CNc2ccc(N3CCCCC3)cc2)c1OC	2µM*	7.9µM*	-5%	1%	-1%	i
COc1ccc(OC2C=CC(c3ccccc3)OC2CO)c(C(C)=O)c1 (stereo unspecified)	6%[11.4 µM]	.	.	1%[15.4 µM]	0%[15.4 µM]	.
N#Cc1c(NC(=O)c2ccncc2)sc2c1CCC2	?	16µM*	-12%	0%	0%	i
Cn1c(SCC(=O)Nc2ccc(N3CCOCC3)c(Cl)c2)nnc1-c1ccccc1	4%	10µM*	-1%	0%	2%	i
NCCC[C@@H](CC(=O)N[C@@H]1CCCC[C@H]1C(=O)N[C@H](CC(=O)N[C@@H](CCC(=O)O)CC(=O)O)Cc1c[nH]c2ccccc12)NC(=O)C[C@H](CO)NC(=O)[C@@H]1CNCC[C@H]1N	.	-13%	-4%	.	.	i
CC(CC1C(C#N)=C(N)SC(N)=C1C#N)c1ccccc1 (stereo unspecified)	16µM*	-6%	0%	-1%	4%	i
CCN1C(=O)[C@H]2[C@H]3[C@H](O)[C@H](O)C/C(=N/O[C@@H]4O[C@@H](COC(C)=O)[C@@H](OC(C)=O)[C@@H](OC(C)=O)[C@H]4OC(C)=O)[C@H]3CC[C@@H]2C1=O	5%[11.4 µM]	.	.	0%[15.4 µM]	-2%[15.4 µM]	.
CCc1ccc2c(c1)[C@]1(C(=O)N2)[C@@H]2C(=O)N(Cc3ccccc3)C(=O)[C@@H]2[C@@H]2CCCN21	-9%	20µM*	-4%	0%	0%	i
C[C@@H]1/C=C\CC(=O)OC[C@H]2O[C@@H](C=C[C@@H]2O)[C@H](C)/C=C\CC(=O)OC1	-3%[11.4 µM]	.	.	0%[15.4 µM]	1%[15.4 µM]	.
Cc1ccc(-n2c(N)c(-c3nc4ccccc4n3C)sc2=S)cc1	3.2µM*	136%	-4%	0%	2%	i
O=C(Cc1ccccc1)Nc1ccc(-c2nnc(-c3ccco3)o2)cc1	-3%	458%	-3%	-1%	0%	i
Cc1ccc(S(=O)(=O)Nc2ccc3oc(=O)sc3c2)c(C)c1	?	1%	9%	0%	0%	i
